Inhibition data for two compounds are collected here from ChEMBL document CHEMBL1961873, “Compounds: GSK PKIS; Assays: Nanosyn kinase panel” (2012).

The target of assay [1] is T1, Inhibitor of nuclear factor kappa-B kinase subunit epsilon (Homo sapiens) (UniProt Q14164).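 Also: reported values are averaged percent inhibition figures against human IKKε.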
T1 sequence (whole entry): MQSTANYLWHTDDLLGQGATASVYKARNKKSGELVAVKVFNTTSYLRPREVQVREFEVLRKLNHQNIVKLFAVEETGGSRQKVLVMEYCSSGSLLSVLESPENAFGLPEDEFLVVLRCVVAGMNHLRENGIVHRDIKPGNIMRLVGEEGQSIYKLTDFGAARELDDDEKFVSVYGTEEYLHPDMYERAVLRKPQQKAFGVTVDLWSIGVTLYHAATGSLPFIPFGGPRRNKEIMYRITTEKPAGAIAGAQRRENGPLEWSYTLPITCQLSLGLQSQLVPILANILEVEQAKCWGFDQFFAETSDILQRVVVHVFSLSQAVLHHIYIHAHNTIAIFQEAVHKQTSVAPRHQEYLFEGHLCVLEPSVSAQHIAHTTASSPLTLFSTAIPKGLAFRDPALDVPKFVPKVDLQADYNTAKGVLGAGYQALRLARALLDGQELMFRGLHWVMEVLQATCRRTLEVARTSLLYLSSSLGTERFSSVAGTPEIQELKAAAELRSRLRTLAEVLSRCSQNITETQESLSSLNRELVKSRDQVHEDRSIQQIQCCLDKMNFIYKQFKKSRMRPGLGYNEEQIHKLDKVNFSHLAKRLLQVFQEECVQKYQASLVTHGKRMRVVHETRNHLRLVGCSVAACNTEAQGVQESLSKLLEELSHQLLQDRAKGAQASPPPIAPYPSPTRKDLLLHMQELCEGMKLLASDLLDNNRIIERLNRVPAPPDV
The settings on record: at 1 µM.

Assay [2] concerns the target T2, Serine/threonine-protein kinase Nek1 (Homo sapiens) (UniProt Q96PY6).
T2 sequence (whole entry): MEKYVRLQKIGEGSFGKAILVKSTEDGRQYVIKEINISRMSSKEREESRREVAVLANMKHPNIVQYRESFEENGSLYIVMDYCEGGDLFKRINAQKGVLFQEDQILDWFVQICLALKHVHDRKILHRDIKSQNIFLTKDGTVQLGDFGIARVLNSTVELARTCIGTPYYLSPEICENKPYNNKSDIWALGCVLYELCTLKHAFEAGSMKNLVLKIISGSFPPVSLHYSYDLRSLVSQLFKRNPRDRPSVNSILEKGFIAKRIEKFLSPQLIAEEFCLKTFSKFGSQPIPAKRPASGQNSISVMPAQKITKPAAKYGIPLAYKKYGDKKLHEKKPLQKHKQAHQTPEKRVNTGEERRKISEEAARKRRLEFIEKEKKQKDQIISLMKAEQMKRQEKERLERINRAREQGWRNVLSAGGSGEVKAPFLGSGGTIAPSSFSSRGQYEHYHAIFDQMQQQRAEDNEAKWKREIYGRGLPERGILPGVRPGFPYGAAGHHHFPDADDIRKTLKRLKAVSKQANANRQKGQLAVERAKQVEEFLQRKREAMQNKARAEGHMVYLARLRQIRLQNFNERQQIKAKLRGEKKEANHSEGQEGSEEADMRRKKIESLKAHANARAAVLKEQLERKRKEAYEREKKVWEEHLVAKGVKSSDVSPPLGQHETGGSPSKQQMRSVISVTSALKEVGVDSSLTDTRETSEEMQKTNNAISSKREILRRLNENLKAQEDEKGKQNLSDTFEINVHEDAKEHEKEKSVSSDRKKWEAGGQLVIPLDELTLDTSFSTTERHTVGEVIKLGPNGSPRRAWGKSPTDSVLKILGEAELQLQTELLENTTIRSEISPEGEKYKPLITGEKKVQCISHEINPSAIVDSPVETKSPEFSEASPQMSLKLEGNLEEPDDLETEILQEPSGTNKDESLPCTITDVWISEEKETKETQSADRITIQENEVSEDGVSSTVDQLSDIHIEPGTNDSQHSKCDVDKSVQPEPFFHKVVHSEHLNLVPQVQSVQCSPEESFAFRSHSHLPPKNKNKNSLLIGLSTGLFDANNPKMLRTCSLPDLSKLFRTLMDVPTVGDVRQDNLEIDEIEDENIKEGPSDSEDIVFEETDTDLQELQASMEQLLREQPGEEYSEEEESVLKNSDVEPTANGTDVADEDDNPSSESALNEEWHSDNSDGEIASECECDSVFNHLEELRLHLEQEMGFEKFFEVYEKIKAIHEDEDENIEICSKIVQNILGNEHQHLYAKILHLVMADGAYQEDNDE
The following applies: at 0.1 µM.

Assay [3] has as its target T2, Serine/threonine-protein kinase Nek1 (Homo sapiens). The following applies: at 1 µM.
For assay [4], the target named is T3, Serine/threonine-protein kinase Nek2 (Homo sapiens) (UniProt P51955).
T3 sequence (whole entry): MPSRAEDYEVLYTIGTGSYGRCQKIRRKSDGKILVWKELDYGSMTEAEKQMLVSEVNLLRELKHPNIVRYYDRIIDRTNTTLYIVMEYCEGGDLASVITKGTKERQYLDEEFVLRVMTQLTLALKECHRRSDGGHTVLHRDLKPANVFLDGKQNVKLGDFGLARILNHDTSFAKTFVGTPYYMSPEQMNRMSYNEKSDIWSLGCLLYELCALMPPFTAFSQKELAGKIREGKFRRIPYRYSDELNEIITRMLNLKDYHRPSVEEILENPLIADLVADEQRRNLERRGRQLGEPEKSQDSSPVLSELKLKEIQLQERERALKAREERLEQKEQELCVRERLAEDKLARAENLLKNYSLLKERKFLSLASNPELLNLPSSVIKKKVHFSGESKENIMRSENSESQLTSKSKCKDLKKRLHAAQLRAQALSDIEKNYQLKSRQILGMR
The following applies: at 0.1 µM.

Assay [5] addresses T3, Serine/threonine-protein kinase Nek2 (Homo sapiens). The settings on record: at 1 µM.
For assay [6], the target named is Serine/threonine-protein kinase Nek6 (Homo sapiens) (UniProt Q9HC98). The settings on record: at 0.1 µM.
For assay [7] the target is unchanged. The settings on record: at 1 µM.
Assay [8] concerns the target Serine/threonine-protein kinase Nek7 (Homo sapiens) (UniProt Q8TDX7). The following applies: at 0.1 µM.
For assay [9] the target is unchanged. The following applies: at 1 µM.
The target of assay [10] is T4, Serine/threonine-protein kinase Nek9 (Homo sapiens) (UniProt Q8TD19).
T4 sequence (whole entry): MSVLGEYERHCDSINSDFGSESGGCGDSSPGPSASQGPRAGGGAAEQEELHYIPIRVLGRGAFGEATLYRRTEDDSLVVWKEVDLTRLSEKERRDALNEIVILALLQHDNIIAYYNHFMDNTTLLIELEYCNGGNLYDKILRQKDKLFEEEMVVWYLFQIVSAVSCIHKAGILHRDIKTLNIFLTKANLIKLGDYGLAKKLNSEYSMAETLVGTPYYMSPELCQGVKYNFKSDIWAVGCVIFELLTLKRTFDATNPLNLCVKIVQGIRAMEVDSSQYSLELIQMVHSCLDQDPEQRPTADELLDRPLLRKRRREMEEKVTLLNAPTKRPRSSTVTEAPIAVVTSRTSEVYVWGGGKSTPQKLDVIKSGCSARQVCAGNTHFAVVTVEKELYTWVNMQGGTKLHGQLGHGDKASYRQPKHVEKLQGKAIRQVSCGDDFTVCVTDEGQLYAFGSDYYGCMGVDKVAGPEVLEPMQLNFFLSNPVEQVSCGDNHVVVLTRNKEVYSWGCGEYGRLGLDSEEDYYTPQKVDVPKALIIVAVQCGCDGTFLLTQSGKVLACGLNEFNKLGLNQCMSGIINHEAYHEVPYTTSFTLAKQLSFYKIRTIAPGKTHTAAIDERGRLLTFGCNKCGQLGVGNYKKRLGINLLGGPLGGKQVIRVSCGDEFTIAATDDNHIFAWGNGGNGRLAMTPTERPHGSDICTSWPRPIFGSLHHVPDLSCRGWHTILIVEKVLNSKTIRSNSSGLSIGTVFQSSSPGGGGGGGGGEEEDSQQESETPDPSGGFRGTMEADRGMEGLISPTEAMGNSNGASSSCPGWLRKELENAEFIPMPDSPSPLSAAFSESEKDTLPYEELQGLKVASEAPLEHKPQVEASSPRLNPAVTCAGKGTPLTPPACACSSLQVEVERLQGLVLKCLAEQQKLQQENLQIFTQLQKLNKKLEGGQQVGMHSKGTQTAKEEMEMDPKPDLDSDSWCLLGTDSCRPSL
The settings on record: at 0.1 µM.

Assay [11] addresses T4, Serine/threonine-protein kinase Nek9 (Homo sapiens). The settings on record: at 1 µM.
Assay [12] deals with Serine/threonine-protein kinase PLK1 (Homo sapiens) (UniProt P53350). The settings on record: at 0.1 µM.
Assay [13] has the same target. The following applies: at 1 µM.
In assay [14] the target is T5, Dual specificity protein kinase TTK (Homo sapiens) (UniProt P33981).
T5 sequence (whole entry): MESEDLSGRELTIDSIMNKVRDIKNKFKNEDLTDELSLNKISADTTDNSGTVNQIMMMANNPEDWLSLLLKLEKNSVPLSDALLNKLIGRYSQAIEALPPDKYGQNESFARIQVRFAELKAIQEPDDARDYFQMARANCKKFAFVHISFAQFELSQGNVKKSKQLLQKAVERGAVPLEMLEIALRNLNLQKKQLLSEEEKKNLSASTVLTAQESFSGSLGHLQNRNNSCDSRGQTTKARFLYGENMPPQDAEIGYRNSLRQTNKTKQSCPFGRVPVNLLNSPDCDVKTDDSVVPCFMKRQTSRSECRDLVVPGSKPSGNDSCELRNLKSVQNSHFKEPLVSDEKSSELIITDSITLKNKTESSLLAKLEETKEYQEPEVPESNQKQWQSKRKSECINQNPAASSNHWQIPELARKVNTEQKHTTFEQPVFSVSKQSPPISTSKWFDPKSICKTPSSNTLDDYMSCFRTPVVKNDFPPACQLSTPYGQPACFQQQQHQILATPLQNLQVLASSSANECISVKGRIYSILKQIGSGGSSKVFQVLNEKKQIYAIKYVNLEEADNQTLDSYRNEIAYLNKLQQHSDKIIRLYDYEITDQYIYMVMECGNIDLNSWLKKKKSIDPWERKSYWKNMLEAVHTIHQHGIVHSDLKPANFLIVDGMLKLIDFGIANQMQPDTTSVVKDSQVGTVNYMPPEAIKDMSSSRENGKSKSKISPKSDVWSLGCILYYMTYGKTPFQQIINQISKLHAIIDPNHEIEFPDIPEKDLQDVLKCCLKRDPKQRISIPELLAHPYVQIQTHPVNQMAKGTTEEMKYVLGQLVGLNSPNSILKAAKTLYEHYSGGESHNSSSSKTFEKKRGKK
The settings on record: at 0.1 µM.

Assay [15] concerns T6, Receptor-type tyrosine-protein kinase FLT3 (Homo sapiens), P36888 [D835Y].
T6 sequence (whole entry): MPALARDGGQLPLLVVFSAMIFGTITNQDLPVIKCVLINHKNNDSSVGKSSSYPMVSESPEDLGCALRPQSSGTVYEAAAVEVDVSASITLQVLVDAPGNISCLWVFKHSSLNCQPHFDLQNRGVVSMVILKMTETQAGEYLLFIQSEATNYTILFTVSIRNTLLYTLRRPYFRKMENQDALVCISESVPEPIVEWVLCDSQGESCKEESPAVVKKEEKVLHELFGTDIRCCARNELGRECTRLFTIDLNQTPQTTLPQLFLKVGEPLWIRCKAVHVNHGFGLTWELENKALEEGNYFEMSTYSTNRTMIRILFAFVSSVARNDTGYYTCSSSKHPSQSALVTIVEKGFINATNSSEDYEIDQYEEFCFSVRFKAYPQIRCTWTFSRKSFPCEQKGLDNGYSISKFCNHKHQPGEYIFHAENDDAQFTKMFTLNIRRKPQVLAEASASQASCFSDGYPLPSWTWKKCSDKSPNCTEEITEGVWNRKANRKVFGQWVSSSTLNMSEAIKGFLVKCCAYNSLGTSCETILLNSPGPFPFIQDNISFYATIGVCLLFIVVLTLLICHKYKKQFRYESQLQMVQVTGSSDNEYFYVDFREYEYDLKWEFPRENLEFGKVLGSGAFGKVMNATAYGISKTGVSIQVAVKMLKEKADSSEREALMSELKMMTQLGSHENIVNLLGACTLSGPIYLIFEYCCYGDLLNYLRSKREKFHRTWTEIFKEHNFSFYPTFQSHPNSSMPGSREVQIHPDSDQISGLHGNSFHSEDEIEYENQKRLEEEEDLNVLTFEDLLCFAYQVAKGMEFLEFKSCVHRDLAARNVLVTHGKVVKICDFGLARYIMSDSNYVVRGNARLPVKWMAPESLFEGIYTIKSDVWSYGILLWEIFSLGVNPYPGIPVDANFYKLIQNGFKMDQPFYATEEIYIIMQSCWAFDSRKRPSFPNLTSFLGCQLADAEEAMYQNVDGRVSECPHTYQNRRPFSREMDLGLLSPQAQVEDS
The settings on record: at 1 µM.

For assay [16], the target named is Vascular endothelial growth factor receptor 3 (Homo sapiens) (UniProt P35916). The settings on record: at 0.1 µM.
Assay [17] shares this target. The following applies: at 1 µM.
The target in assay [18] is Macrophage colony-stimulating factor 1 receptor (Homo sapiens) (UniProt P07333). The settings on record: at 0.1 µM.
Assay [19] shares this target. The following applies: at 1 µM.
Assay [20] concerns the target Tyrosine-protein kinase Fyn (Homo sapiens) (UniProt P06241). The settings on record: at 0.1 µM.

SMILES strings stand for the structures.

Sequence of Macrophage colony-stimulating factor 1 receptor (Homo sapiens) (P07333 whole entry): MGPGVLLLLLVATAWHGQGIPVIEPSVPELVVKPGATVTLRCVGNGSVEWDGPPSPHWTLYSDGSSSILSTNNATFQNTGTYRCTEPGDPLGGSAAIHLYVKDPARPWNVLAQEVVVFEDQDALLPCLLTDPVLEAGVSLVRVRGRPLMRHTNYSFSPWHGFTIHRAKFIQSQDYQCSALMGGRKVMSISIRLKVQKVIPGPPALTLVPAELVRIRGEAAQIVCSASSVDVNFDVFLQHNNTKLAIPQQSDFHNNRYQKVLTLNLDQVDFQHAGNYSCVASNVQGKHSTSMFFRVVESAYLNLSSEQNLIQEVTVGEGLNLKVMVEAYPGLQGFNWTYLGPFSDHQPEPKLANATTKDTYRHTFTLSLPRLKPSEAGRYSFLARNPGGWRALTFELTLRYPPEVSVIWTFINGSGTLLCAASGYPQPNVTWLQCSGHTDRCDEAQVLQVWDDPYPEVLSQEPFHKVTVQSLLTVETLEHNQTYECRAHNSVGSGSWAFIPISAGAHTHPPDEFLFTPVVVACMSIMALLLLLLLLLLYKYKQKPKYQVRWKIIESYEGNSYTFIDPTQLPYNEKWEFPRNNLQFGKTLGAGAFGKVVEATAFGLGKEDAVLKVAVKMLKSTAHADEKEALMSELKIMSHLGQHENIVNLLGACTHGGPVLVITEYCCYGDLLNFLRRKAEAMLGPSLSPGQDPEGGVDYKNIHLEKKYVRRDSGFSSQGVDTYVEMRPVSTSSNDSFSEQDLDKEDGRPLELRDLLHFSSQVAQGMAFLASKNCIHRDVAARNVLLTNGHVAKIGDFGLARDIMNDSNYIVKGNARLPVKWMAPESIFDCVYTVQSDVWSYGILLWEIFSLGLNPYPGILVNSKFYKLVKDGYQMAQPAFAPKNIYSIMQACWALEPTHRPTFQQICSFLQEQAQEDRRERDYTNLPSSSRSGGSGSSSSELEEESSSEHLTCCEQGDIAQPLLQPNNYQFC
Sequence of Serine/threonine-protein kinase Nek6 (Homo sapiens) (Q9HC98 whole entry): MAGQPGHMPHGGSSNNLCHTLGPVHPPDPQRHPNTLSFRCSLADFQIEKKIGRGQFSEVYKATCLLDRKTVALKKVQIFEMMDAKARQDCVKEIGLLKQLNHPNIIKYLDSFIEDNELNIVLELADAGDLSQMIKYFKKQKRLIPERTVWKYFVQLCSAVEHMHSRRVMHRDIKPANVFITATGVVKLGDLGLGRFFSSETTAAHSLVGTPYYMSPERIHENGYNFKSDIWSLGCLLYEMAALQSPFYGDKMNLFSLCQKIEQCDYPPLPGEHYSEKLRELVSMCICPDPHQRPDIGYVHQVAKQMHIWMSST
Sequence of Serine/threonine-protein kinase PLK1 (Homo sapiens) (P53350 whole entry): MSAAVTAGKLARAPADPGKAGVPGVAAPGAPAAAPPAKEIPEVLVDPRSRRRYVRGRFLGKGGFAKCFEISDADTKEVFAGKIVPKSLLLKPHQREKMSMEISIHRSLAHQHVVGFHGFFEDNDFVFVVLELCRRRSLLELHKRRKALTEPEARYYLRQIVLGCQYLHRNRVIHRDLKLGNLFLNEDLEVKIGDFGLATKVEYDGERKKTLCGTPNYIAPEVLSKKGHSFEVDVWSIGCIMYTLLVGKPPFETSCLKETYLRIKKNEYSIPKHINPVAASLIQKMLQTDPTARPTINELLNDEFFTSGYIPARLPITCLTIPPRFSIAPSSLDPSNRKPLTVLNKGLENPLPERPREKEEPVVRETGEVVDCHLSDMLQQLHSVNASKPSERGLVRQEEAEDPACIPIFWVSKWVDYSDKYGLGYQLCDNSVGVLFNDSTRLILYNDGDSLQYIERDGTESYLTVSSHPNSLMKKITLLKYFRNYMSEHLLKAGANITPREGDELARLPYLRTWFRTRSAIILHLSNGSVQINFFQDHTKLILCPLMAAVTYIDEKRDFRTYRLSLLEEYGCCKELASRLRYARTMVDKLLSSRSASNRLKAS
Sequence of Vascular endothelial growth factor receptor 3 (Homo sapiens) (P35916 whole entry): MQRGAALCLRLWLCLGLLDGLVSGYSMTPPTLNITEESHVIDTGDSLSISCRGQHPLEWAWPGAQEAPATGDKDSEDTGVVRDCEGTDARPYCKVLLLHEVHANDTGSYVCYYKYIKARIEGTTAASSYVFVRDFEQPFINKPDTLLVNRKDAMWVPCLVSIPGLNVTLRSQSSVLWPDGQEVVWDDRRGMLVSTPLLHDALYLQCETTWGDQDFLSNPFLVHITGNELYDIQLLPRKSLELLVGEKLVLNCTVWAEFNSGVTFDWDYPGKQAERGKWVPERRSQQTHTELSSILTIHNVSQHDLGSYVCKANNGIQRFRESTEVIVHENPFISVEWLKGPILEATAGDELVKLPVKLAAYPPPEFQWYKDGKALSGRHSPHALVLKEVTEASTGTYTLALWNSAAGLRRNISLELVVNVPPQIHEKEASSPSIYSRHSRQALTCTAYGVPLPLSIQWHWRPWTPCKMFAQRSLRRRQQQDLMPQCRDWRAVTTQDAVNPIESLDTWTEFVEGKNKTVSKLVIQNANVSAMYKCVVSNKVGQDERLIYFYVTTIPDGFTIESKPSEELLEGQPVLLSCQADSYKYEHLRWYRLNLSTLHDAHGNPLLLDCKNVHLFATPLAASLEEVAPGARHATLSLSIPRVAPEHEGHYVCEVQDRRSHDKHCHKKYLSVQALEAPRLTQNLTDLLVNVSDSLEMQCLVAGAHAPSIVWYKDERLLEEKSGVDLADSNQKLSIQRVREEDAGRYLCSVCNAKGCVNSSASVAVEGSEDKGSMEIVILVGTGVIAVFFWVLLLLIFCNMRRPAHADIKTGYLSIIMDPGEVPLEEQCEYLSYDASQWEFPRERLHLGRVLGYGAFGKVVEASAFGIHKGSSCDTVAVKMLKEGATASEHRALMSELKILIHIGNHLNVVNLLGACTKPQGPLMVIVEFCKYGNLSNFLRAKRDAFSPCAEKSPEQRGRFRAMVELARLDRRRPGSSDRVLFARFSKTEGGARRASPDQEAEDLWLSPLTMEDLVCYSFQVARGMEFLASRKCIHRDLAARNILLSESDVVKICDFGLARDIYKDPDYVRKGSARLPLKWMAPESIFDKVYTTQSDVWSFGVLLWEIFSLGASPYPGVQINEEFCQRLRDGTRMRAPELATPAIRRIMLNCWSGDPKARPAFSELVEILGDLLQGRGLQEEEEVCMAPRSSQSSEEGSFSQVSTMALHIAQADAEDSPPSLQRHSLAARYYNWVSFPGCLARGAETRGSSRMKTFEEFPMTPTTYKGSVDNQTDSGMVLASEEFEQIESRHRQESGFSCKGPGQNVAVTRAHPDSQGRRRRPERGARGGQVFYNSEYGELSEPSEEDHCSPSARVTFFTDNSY
Sequence of Serine/threonine-protein kinase Nek7 (Homo sapiens) (Q8TDX7 whole entry, looked up): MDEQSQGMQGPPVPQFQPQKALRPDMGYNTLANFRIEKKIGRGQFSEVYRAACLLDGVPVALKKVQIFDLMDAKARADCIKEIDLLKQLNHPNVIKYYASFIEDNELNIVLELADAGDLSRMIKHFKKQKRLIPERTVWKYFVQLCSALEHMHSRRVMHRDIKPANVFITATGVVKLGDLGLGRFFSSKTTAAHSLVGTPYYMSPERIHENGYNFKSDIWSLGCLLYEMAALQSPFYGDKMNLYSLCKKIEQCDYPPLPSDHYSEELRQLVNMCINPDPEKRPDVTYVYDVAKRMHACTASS
Sequence of Tyrosine-protein kinase Fyn (Homo sapiens) (P06241 2-537 limits assumed): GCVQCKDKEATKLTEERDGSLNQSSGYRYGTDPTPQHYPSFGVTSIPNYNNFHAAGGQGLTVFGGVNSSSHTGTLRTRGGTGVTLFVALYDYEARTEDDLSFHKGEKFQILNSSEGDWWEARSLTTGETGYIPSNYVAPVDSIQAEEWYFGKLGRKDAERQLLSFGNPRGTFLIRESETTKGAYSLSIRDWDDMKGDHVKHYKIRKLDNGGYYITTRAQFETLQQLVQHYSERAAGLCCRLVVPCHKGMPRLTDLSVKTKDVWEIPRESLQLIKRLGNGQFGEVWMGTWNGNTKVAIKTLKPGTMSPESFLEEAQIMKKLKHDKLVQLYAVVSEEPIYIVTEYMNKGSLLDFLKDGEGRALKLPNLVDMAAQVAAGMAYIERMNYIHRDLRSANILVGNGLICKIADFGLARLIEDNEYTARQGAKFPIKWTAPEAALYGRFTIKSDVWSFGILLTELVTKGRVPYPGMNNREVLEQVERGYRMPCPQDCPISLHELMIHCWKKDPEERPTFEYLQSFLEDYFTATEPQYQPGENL

`c1ccc(Nc2ncc(-c3ccccc3)o2)cc1`: the inhibition in assay [1] was found to be 8.49%; in [2], 2.71%; in [3], 2.57%; in [4], 5.93%; in assay [5], 0.59%; in assay [6] it was 1.04%. The inhibition amounted to 0.47% in assay [7]; 3.1% in assay [8]; 9.54% in assay [9]; 12.2% in assay [10]; 10.2% in assay [11]; 5.96% in assay [12]. Also, the inhibition came out at 5.42% in assay [13]; 18.1% in [14]; 9.89% in assay [15]; 3.79% in assay [16]; 11.7% in assay [17]; 3.76% in assay [18]. Also, the figures for the inhibition in assay [19] and in [20] were 22.9% and 3.46%, respectively.
`c1ccc(Cc2nc3ccc(Nc4ncnc5ccccc45)cc3[nH]2)cc1`: the inhibition in assay [1] amounted to 4.77%; in [2] it was 0.8%; in assay [3] it was 6.65%; in assay [4], 4.56%; in [5] it was 2.85%; in [6], 3.06%. The inhibition amounted to 4.77% in [7]; 3.7% in assay [8]; 3.14% in assay [9]; 7.36% in assay [10]; 1.93% in [11]; 2.22% in assay [12]. Besides, the inhibition worked out at 1.76% in assay [13]; 5.97% in assay [14]; 5.06% in [15]; 0.79% in assay [16]; 2.3% in assay [17]; 4.66% in assay [18]. Also, the inhibition amounted to 5.24% in assay [19] and 1.56% in [20].

What is called inhibition is the share of the control response that was lost under treatment. Lower therefore signals little suppression.
